# Test results from PubChem BioAssay (Tox21).
# Values without a mark were called inactive. Results filed as inconclusive are left out. A call without a number means that no potency is given here. Active and inactive are the calls of the source. Unless noted, the call rests on the fitted dose curve; in most records, active means well fitted curve in the direction sought with a large enough effect in the repeat runs; inconclusive means weak or mixed curves; inactive means no such curve, though single readings can be large; an effect the other way counts as inactive or inconclusive.
# Key:
# [1] = qHTS assay for small molecule agonists of the p53 signaling pathway (AID 651631; calls by dose curve; further: nearly all actives have a fitted effect of over 15% in size)
# How it was run: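 Quantitative high-throughput format: 4,000 p53RE-bla HCT-116 cells/well, 5 h pre-incubation, 16 h compound exposure at 37 °C, 2 h room-temperature substrate step, fluorescence intensity measured.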
# [2] = qHTS assay for small molecules that induce genotoxicity in human embryonic kidney cells expressing luciferase-tagged ATAD5 (AID 651632); further: nearly all actives have a fitted effect of over 15% in size
# How it was run: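 A rise in luciferase signal from ATAD5-tagged HEK293T cells marks genetic stress. Cells were exposed to compounds for 16 hr at 37C, 5% CO2, then luciferase was quantified after a 30 min room-temperature incubation with Amplite.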
# [3] = qHTS assay for small molecule agonists of the p53 signaling pathway - cell viability (AID 651633; calls by dose curve;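 further: p53RE-bla HCT reporter cells with a stable beta-lactamase p53 reporter; series mostly up to about 83 µM; nearly all actives have a fitted effect of over 30% in size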)
# How it was run: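 Viability counter-read: CellTiter-Glo luminescence (30 min, room temperature) in the same p53RE-bla plates. These plates had been exposed to compounds for 16 h at 37 C.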
# [4] = qHTS assay for small molecules that induce genotoxicity in human embryonic kidney cells expressing luciferase-tagged ATAD5 - cell viability (AID 651634; calls by dose curve; further: nearly all actives have a fitted effect of over 25% in size)
# How it was run: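 Cytotoxicity counter-readout: after 15.5 hr compound treatment at 37C, live-cell protease activity in ATAD5-luciferase HEK293T cells measured by CellTiter-Fluor fluorescence, 30 min development at 37C.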
# [5] = qHTS assay for small molecule disruptors of the mitochondrial membrane potential - cell viability (AID 720634; calls by dose curve;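 further: human HepG2 liver cancer cells; series mostly up to about 83 µM; nearly all actives have a fitted effect of over 20% in size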)
# How it was run: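 Cytotoxicity was quantified from ATP content by CellTiter-Glo luminescence in the same wells as the MMP dye read-out. HepG2 (2,000 cells/well) were plated overnight and exposed to compounds for 1 hr at 37 C.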
# [6] = qHTS assay for small molecule disruptors of the mitochondrial membrane potential (AID 720635); further: potency means the concentration at half of the fitted maximal effect
# How it was run: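 Mitochondrial membrane potential tracked with Mito-MPS dye, red aggregates (ex 540/em 590 nm) against green monomers (ex 490/em 535 nm). Compound treatment 1 hr at 37C, dye 30 min in HepG2.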
# [7] = qHTS assay to test for compound auto fluorescence at 590 nm (red) in HepG2 cells (AID 720674)
# How it was run: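 Red autofluorescence (Ex/Em 540/590 nm, Rose Bengal sodium equivalents) was measured in HepG2 cells, 2,000 per well in MEM plus 10% FBS, plated overnight at 37 C. Readings were taken 1 hr after adding 23 nL compound or DMSO, at 37 C and 5% CO2.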
# [8] = qHTS assay to test for compound auto fluorescence at 535 nm (green) in HepG2 cells (AID 720675)
# [9] = qHTS assay to test for compound auto fluorescence at 460 nm (blue) in HEK293 cells (AID 720678)
# How it was run: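 After cell attachment (4-5 hr, 37C), compounds were pinned onto HEK293 monolayers in 10% dialyzed FBS medium. The blue channel (405/460 nm) was read following overnight culture. Equivalency was calculated against triamterene.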
# [10] = qHTS assay to test for compound auto fluorescence at 590 nm (red) in HEK293 cells (AID 720679)
# How it was run: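 Plates of HEK293 cells (10% dialyzed FBS) are treated with 23 nL compound or DMSO vehicle after a 4-5 hr attachment period, incubated overnight at 37C, and read for red fluorescence at 540/590nm.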
Compound,outcome [1],outcome [2],outcome [3],Potency [4],outcome [5],Potency [6],outcome [7],outcome [8],outcome [9],outcome [10]
Cc1cccc(Cl)c1,inactive,inactive,inactive,inactive,inactive,inactive,inactive,inactive,inactive,inactive
CC(CO)(CO)CO,inactive,inactive,inactive,inactive,inactive,inactive,inactive,inactive,inactive,inactive
CNCCS(=O)(=O)O,inactive,inactive,inactive,inactive,inactive,inactive,inactive,inactive,inactive,inactive
Nc1nc(-c2ccccc2)c(Br)c(=O)[nH]1,inactive,inactive,inactive,inactive,inactive,inactive,inactive,inactive,inactive,inactive
O=C(O)[C@H](O)c1ccccc1,inactive,inactive,inactive,inactive,inactive,inactive,inactive,inactive,inactive,inactive
Cc1cc(C)c(C(=O)O)c(C)c1,inactive,inactive,inactive,inactive,inactive,inactive,inactive,inactive,inactive,inactive
O=C(Cn1ccnc1[N+](=O)[O-])NCc1ccccc1,inactive,inactive,inactive,inactive,inactive,inactive,inactive,inactive,inactive,inactive
C=CCSSCCC,inactive,inactive,inactive,inactive,inactive,inactive,inactive,inactive,inactive,inactive
OC[C@H]1O[C@@H](O[C@@H]2[C@@H](CO)O[C@](O)(CO)[C@H]2O)[C@H](O)[C@@H](O)[C@H]1O,inactive,inactive,inactive,inactive,inactive,inactive,inactive,inactive,inactive,inactive
CC(=O)O[C@H]1C[C@@H]2CC[C@@]1(C)C2(C)C,inactive,inactive,inactive,inactive,inactive,inactive,inactive,inactive,inactive,inactive
CCCSSCCC,inactive,inactive,inactive,inactive,inactive,inactive,inactive,inactive,inactive,inactive
COC(=O)/C=C\C(=O)O,inactive,inactive,inactive,inactive,inactive,inactive,inactive,inactive,inactive,inactive
CCCCCCCCCCCCCCCCCC#N,inactive,inactive,inactive,inactive,inactive,inactive,inactive,inactive,inactive,inactive
C=CCCCCCCCCC(=O)OCCCC,inactive,inactive,inactive,inactive,inactive,inactive,inactive,inactive,inactive,inactive
C#CCN[C@@H]1CCc2ccccc21,inactive,inactive,inactive,inactive,inactive,inactive,inactive,inactive,inactive,inactive
CC(=O)C(C)O (stereo not given),inactive,inactive,inactive,inactive,inactive,inactive,inactive,inactive,inactive,inactive
O=C(Cl)c1ccccc1[N+](=O)[O-],inactive,inactive,inactive,inactive,inactive,inactive,inactive,inactive,inactive,inactive
CCO[Si](CC)(OCC)OCC,inactive,inactive,inactive,inactive,inactive,61.1 µM (active),inactive,inactive,inactive,inactive
CC1=C(O)C(=O)C(C)O1 (stereo not given),inactive,inactive,inactive,inactive,inactive,inactive,inactive,inactive,inactive,inactive
Cc1ccc(C(C)NC(=O)[C@@H](NC(=O)OC(C)C)C(C)C)cc1 (stereo not given in full),inactive,inactive,inactive,inactive,inactive,inactive,inactive,inactive,inactive,inactive
Cc1cc(-c2ccccc2)nnc1NCCN1CCOCC1,inactive,inactive,inactive,inactive,inactive,inactive,inactive,inactive,inactive,inactive
O=C(NCN1CCOCC1)c1cnccn1,inactive,inactive,inactive,inactive,inactive,inactive,inactive,inactive,inactive,inactive
CC(C)=CCC/C(C)=C/COC=O,inactive,inactive,inactive,inactive,inactive,inactive,inactive,inactive,inactive,inactive
CCCCCCCCCOC(=O)c1ccccc1C(=O)OCCCCCCCCC,inactive,inactive,inactive,inactive,inactive,inactive,inactive,inactive,inactive,inactive
